# Most compounds without a hit are left out; they make up all but 6.6% or so of the library.
# BoNT F protease: BoNT/F light chain protease inhibitors, primary screen, biochemical, flow cytometry, MLPCN library. Multiplex microsphere protease cleavage assay. 360,000 tested, 0.22% active. inhibition, % at 10 µM. Botulinum neurotoxin type F light chain protease (Clostridium botulinum); in the data active = inhibition above about 35%, passing the limit was not always enough; inconclusive = no clear call, values can overlap the other calls; also: plate controls were buffer without enzyme for full effect and enzyme alone for no effect
# Autofluor counter: flagged as autofluorescent in microsphere protease counterscreen | compound autofluorescence counterscreen, microsphere flow cytometry; stronger effect = higher value | 360,000 tested, 3.1% active | fluorescence intensity (test concentration not listed); in the data active = fluorescence intensity above about 16000; inconclusive = no clear call, values can overlap the other calls
# BoNT A protease: BoNT/A light chain protease inhibitors, primary screen, biochemical, flow cytometry, MLPCN library | Botulinum neurotoxin type A light chain protease (Clostridium botulinum A str. ATCC 3502) | inhibition, % at 10 µM | 360,000 tested, 0.17% active | multiplex microsphere protease substrate cleavage | AID 588499, 2011; also: plate controls were buffer without enzyme for full effect and enzyme alone for no effect
# Anthrax LF prot: Bacillus anthracis LF protease inhibitors, primary screen, biochemical, multiplex microsphere, MLPCN library; Lethal factor (Bacillus anthracis), P15917; 360,000 tested, 0.12% active; multiplex microsphere protease cleavage assay; inhibition, % at 10 µM; also: plate controls were buffer without enzyme for full effect and enzyme alone for no effect
# GDH-TPI counter: GDH-TPI coupling enzyme inhibitors, primary screen, artefact control for M. tuberculosis FBA inhibitor project, biochemical, absorbance, full deck; GDH-TPI coupled enzyme counterscreen, NADH absorbance; inhibition, % at 4.8 µM; 360,000 tested, 1.2% active; AID 588335, 2011; in the data active = inhibition above about 30%;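 also: 0% = DMSO wells and 100% = wells lacking the enzyme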
# Mtb FBA inh: Mtb FBA enzyme inhibitors, primary screen, biochemical, fluorescence, strain H37Rv | 360,000 tested, 2.3% active | purified M. tuberculosis FBA, fluorescence read-out | inhibition, % at 1 µM; in the data active = inhibition above about 27%;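 also: 0% = vehicle and 100% = reference inhibitor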
# BoNT-A LC CP1: BoNT/A light chain protease inhibitors, confirmation, biochemical, flow cytometry, cherry pick 1 | shares compounds with BoNT F protease | multiplex microsphere protease assay | inhibition, % at 10 µM | 720 tested, 3% active; in the data active = inhibition above about 32%
# BoNT-F LC CP1: BoNT/F light chain protease inhibitors, confirmation, biochemical, flow cytometry, cherry pick 1; shares compounds with BoNT F protease; 720 tested, under 10 active; AID 602140, 2011; inhibition, % at 10 µM; multiplex microsphere protease cleavage assay; call rule not given here
# Anthrax LF CP1: Bacillus anthracis LF protease inhibitors, confirmation, biochemical, multiplex microsphere, cherry pick 1; shares compounds with BoNT F protease; multiplex microsphere protease cleavage assay; inhibition, % at 10 µM; 720 tested, under 10 active; AID 602142, 2011; call rule not given here
# Active calls of the source: *; i = inactive; ? = inconclusive; · = no result given. Rule as the data show it, unless noted: active = inhibition above about 30%; inconclusive = no clear call, values can overlap the other calls; inactive = below that.
SMILES,BoNT F protease,Autofluor counter,BoNT A protease,Anthrax LF prot,GDH-TPI counter,Mtb FBA inh,BoNT-A LC CP1,BoNT-F LC CP1,Anthrax LF CP1
CC(C)(C)C(=O)NCc1ccc(C(=O)CSc2nnc(-c3ccncc3)n2C2CC2)s1,·,·,·,·,9.5,0.7,·,·,·
CCOC(=O)/C=C/C(=O)Nc1ccccc1C(=O)NC1CCCCC1,-6.8,2654,-0.3,0.4,0.7,-4.9,·,·,·
CCc1nc2ccc(C(=O)NCCOc3ccc(OC)cc3)cn2c1N(CC)Cc1ccc(OC)c(OC)c1,-3.0,3727,-0.5,-2.9,7.4,-3.7,·,·,·
Cc1ccc(-n2c(N)c(C(=O)Nc3c(C)n(C)n(-c4ccccc4)c3=O)c3nc4ccccc4nc32)cc1,31.2,2819,6.5,1.2,8.9,4.5,·,·,·
CN(C)c1cccc(C(=O)NCCCn2ccc3ccccc32)c1,0.2,5879,-2.1,1.5,-1.5,4.2,1.2,-1.2,0.9
COc1cc2c(cc1OC)C(c1cccs1)CC(=O)N2 (configuration not stated),-2.6,5372,0.0,-2.1,-1.6,4.6,·,·,·
O=C(Cn1nc(C(F)(F)F)c2c1CCCC2)N1CCOCC1,0.3,4776,-0.6,-0.2,-0.6,1.1,·,·,·
CCC(C)NC(=O)c1cc2cc3ccc(OC)cc3nc2s1 (configuration not stated),-4.1,3620,1.6,-4.4,27.4,109.7*,1.3,-1.7,-0.1
CC1=NN(c2ccccc2)C(c2ccco2)C1 (configuration not stated),-9.0,2925,-0.6,-4.3,6.0,1.9,·,·,·
CCOC(=O)CCCCC(=O)c1[nH]c(=O)[nH]c1Cn1cnc2ccccc21,34.3,5662,4.8,-6.2,10.8,-0.1,-0.1,-9.9,-2.8
CC(=O)c1sc2nc(-c3cccs3)ccc2c1N,17.3,7582,33.7*,7.5,19.1,17.1,23.6,2.0,11.4
COc1ccc(C2Nc3ccccc3NC3=C2C(=O)CC(C)(C)C3)cc1 (configuration not stated),30.3,3708,1.1,4.1,10.7,2.0,·,·,·
Cc1ccc(C)c2nc3sc(C(=O)N4CCCc5ccccc54)c(N)c3cc12,22.4,14402,27.9,29.9*,9.7,-2.1,14.1,6.9,4.8
COc1ccccc1Cn1c(=S)[nH]c2ccc(Br)cc2c1=O,-3.3,3774,2.1,30.8*,-6.4,1.3,-0.6,-3.6,-0.9
O=C(c1ccco1)N1CCN(c2ccc([N+](=O)[O-])c(N3CCOCC3)c2)CC1,2.5,5217,-1.1,-3.9,7.9,-17.0,·,·,·
O=C(O)C(Cc1cccs1)c1cccs1 (configuration not stated),-1.8,3672,-1.3,10.2,8.8,2.3,·,·,·
CC(C)c1ccc2nc3sc(C(=O)N4CCc5ccccc5C4)c(N)c3cc2c1,23.4,8548,21.2,17.7,4.5,3.4,4.4,-0.9,4.4
O=C(Nc1c[nH]c(=O)[nH]c1=O)c1ccc2c(c1)C(=O)N(c1cccc([N+](=O)[O-])c1)C2=O,4.2,5147,0.1,-3.5,-8.0,1.6,·,·,·
CCOC1=C2[C@H](c3ccccc3F)N(S(=O)(=O)c3ccc(C)cc3)C[C@H]2n2c(=O)n(-c3ccccc3)c(=O)n2C1,3.9,6126,-0.5,9.6,·,1.8,·,·,·
CC(Sc1nccn1C)C(=O)Nc1ccc(C(N)=O)cc1 (configuration not stated),39.0*,?,21.8,1.9,2.8,3.0,0.2,-5.0,-0.6
Cc1ccc(C(=O)CSc2nsc(C)c2C#N)cc1,5.6,2994,0.7,0.3,-4.8,-1.6,·,·,·
CCOC(=O)c1c(NC(=O)Nc2ccc(Cl)cc2)sc(C)c1C,i,27117*,-29.5,41.4*,2.3,0.9,-0.7,0.9,-5.5
Cc1cc(C)c2cc(C(c3nnnn3C3CCCC3)N3CCOCC3)c(=O)[nH]c2c1 (configuration not stated),7.8,9576,0.8,-6.6,16.8,2.8,1.1,-4.2,1.6
CN(C)C(CNC(=O)c1ccc(NS(=O)(=O)c2ccc(F)c(F)c2)cc1)c1ccccc1 (configuration not stated),-10.1,?,-0.5,4.7,1.0,-1.6,·,·,·
CCCc1ccc(C2=Nn3c(nnc3C(C)C)SC2)cc1,1.7,4213,0.8,-3.6,5.7,-0.8,·,·,·
SMILES,BoNT F protease,Autofluor counter,BoNT A protease,Anthrax LF prot,GDH-TPI counter,Mtb FBA inh,BoNT-A LC CP1,BoNT-F LC CP1,Anthrax LF CP1
CCOC(=O)CCCCC(=O)c1[nH]c(=O)[nH]c1CSCCO,64.5*,5536,8.0,2.8,1.4,2.4,0.9,-3.2,-5.3
O=C1CC(c2ccccc2)Cc2nc(N3CCc4ccccc4C3)ncc21 (configuration not stated),0.0,4477,0.4,-8.0,8.2,2.5,·,·,·
O=C(Nc1ccccc1)OC1CCCCc2cccnc21 (configuration not stated),?,3832,?,30.1*,1.1,3.0,0.8,2.4,-2.3
COc1cc(C(=O)NC(=S)Nc2ccc(N3CCCC3)cc2)cc(OC)c1OC,-11.5,1945,0.8,-2.6,-1.5,-2.4,·,·,·
Cc1ccc(NC(=O)COc2ccccc2C=O)cc1Cl,-8.8,3567,-1.5,0.0,1.3,5.2,·,·,·
O=C(CCC(=O)N1CCN(c2ccc(F)cc2)CC1)N1CCN(c2ccc(F)cc2)CC1,41.0*,3564,0.7,11.8,1.5,1.2,-2.3,-11.4,2.4
Cc1nn(Cc2ccc([N+](=O)[O-])cc2)c(=O)n1N(C)c1ncc(C(F)(F)F)cc1Cl,38.4*,4593,0.2,-3.9,6.0,-0.2,1.2,3.2,-0.1
COc1cc2c(cc1OC)C(CNC(=O)C=Cc1ccccc1)C2 (configuration not stated),2.7,2987,-0.6,1.0,12.4,12.0,·,·,·
COc1ccc(C(=O)NCCn2ccc3ccccc32)cc1OC,12.3,5089,14.2,22.9,6.7,3.7,0.4,0.4,-2.0
Cc1ccc2nc(-c3ccc4c(c3)NC(=O)CO4)cn2c1,-11.5,4508,-1.0,-3.7,14.6,14.1,·,·,·
Cc1ccccc1C(=O)OCCN(C)Cc1ccccc1,-0.3,2251,-0.8,-0.3,-5.2,-0.1,·,·,·
Clc1ccc(Cc2ccc(SCc3ccccc3)nn2)c(Cl)c1,43.4*,?,20.7,21.7,6.8,2.0,-0.4,2.4,-1.4
Cc1ccc(Sc2c([N+](=O)[O-])ncn2C)cc1,1.6,15373,1.7,-7.9,17.3,0.9,·,·,·
COc1ccccc1C(=O)NCCn1ccc2ccccc21,35.6*,9297,95.9*,58.6*,-4.8,-6.4,2.5,2.2,-0.7
